This note sets out measurements from PubChem BioAssay (NCI).

The panel holds about 83,000 compounds, 20% with a hit somewhere; the sample as a whole holds those more often.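 Growth was measured after 48 h exposure to one concentration of compound in 96-well plates. Values under 10 count as active.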 Active and inactive are the calls of the source.

In this experiment the test system is HCT-116 colon. Description: NCI-60 one-dose screen, 48 h (100 = growth as untreated, 0 = no growth, -100 = all killed). Conditions: 10 µM unless noted. The protocol: Growth inhibition of the HCT-116 human tumor cell line is measured as a screen for anti-cancer activity. Cells are grown in 96 well plates and exposed to the test compound for 48 hours. Compounds are tested at a single concentration, which is 10^-5 M for most compounds. The reported endpoint is percent growth (GI% or GIPRCNT), where numbers from 0 - 100% represent growth inhibition, and numbers from -100% - 0 represent cell death. For example, a value of 40 represents 60% growth inhibition. A value of 0 means no net growth occurred over the course of the experiment. A value of -40 indicates 40% of cells at the beginning of the experiment died by the end of the experiment. A value of -100 means all cells are dead at the end of the experiment.
NCI-60 Human Tumor Cell Lines Screen was performed using the standard one-dose NCI protocol, which is described in more detail at https://dtp.cancer.gov/discovery_development/nci-60/default.htm.
Compounds with GIPRCNT values below 10 were considered active. Activity score was based on GIPRCNT using the following formula: […]
Score is 0 for GIPRCNT values of 100 or above, 50 for GIPRCNT values of 0, and 100 for GIPRCNT values of -100.
Regarding `C=CCN1C(=O)/C(=c2\sc3n(c2=O)C2C(NN=3)N(CC)C(=O)N2CC)c2ccccc21` (stereo not given), the growth was 10.7% (inactive).
With `COc1ccc2c(c1)N(Cc1ccc(Cl)cc1)CCC2N1CCCC1=O` (stereo not given) the figure was 55.1% (inactive); with `O=C(Nc1ccncc1)C(=O)c1cn(S(=O)(=O)c2cccc(Cl)c2F)c2ccccc12`, 31.3% (inactive).
Then `CS(=O)(=O)c1ccc(C(=O)N2N=C(c3ccccc3)CC2c2ccc3c(c2)OCO3)cc1` (stereo not given), with 81.7% (inactive); and `CCOC(=O)C1=C(C)NC(=S)NC1c1ccccc1` (stereo not given), with 103% (inactive).
Consider `CNC(=O)c1c(NC(=O)c2cccc(C(F)(F)F)c2)sc2c1CCC(=O)C2`, for which the growth was 0.607% (active).
Consider `CC1(C)CC(=O)c2cc3c(N)c(C(=O)Nc4ccc(Cl)cc4)sc3nc2C1`, for which the growth is 108% (inactive).
With `O=C(NCCN1CCCC1)n1cc(-c2ccncc2)c(-c2cc(O)cc(Cl)c2)n1` the figure was 75.3% (inactive); with `CCOC(=O)CCN(CCC(=O)OCC)c1ccccc1`, 95.4% (inactive).
Then `O=C(CCCCCCN1CC(=O)N2[C@@H](c3ccc(Cl)c(Cl)c3)c3[nH]c4ccccc4c3C[C@H]2C1=O)NO`, with 23.2% (inactive); and `CS(=O)(=O)c1ccc(C(=O)N/N=C/c2ccc3c(c2)OCO3)cc1`, with 98.1% (inactive).
Then `CCCCCCCCCCCCCCCC1=NC(C)(C)CN1C(C)C`, with -73.5% (active).
With `CCOC(=O)C(CCCCC(NC(C)=O)(C(=O)OCC)C(=O)OCC)(NC(C)=O)C(=O)OCC`, the growth was 105% (inactive).
Then `O=C(Nc1ccc(-n2ccc3c(NC(=O)c4ccccc4)nccc32)cc1)c1ccc(N2CCOCC2)c(C(F)(F)F)c1`, with 6.59% (active); and `C=C(c1ccc(C(=O)NCCCn2ccnc2)cc1)c1cc2c(cc1C)C(C)(C)CCC2(C)C`, with -59% (active).
With `c1csc(-c2cnc3nonc3n2)c1` the figure was 66.6% (inactive).
As to `CC1=CCC2C1CC=C(C)C(CC[C@H]1[C@@](C)(O)CCC3OC(C)(C)[C@H](OC(=O)c4ccccc4)CC[C@@]31C)C2(C)C` (stereo not given in full), the growth was 51.5% (inactive).
Then `NC(N)=NC1CCCCC1`, with 98.6% (inactive); and `O=C1N(Cc2ccccc2Cl)c2ccccc2C12NN=C(c1ccccc1)S2` (stereo not given), with 43% (inactive); and `O=c1oc2ccccc2cc1-c1cc(-c2ccc(-c3cc(-c4cc5ccccc5oc4=O)nc(-c4cc5ccccc5oc4=O)c3)cc2)cc(-c2cc3ccccc3oc2=O)n1`, with 97% (inactive).
Then `O=C1OCC2=C1C(c1ccccc1)c1cc3c(cc1N2CCO)CCC3` (stereo not given), with 4.41% (active).
With `Cc1cccc2nc3ccccc3c(Nc3ccc(NS(C)(=O)=O)cc3)c12` the figure was 31.8% (inactive); with `c1ccc(-c2nnn(-c3ccccc3)n2)cc1`, 97.3% (inactive).
With `CC1(C)OC2OC3C(CN)OC(c4ccccc4)OC3C2O1` (stereo not given), the growth was 101% (inactive).
With `COc1cc(C2CC(c3ccc(C)cc3)=NN2C=O)ccc1Oc1nc2c(c(=O)n(C)c(=O)n2C)n1C` (stereo not given) the figure was 81.8% (inactive).
Then `O=C(NCCN1CCCCC1)n1cc(-c2ccncc2)c(-c2ccc(Cl)c(O)c2)n1`, with 44.6% (inactive).
With `O=c1c2cc(Cl)ccc2oc2ccc(OCCCCCN3CCCCC3)cc12` the figure was 11.5% (inactive); with `CCN(CC)CC(=O)Nc1c(C)ccc(N)c1C`, 84% (inactive); with `Cc1ccc(NC(=O)c2sc3nc4c(cc3c2N)C(=O)CCC4)cc1Cl`, 105% (inactive).
As for `CN(C)c1nc(-c2cccs2)n2nc(-c3ccc(Cl)cc3)cc2n1`, the growth is 6.95% (active).
With `COc1cc(C2CC(=O)Nc3c2cnn3C)cc(OC)c1OC` (stereo not given) the figure was 100% (inactive).
With `O=C(NNC(=O)c1cccc(Cl)c1)c1ccccc1` the figure was 107% (inactive).
Consider `C=C1C(=O)O[C@H]2[C@H]1CC/C(COC(=O)N[C@@H](Cc1c[nH]c3ccccc13)C(=O)OC)=C\CC[C@@]1(C)O[C@@H]21`, for which the growth is -78% (active).
Turning to `CCC(=O)OCc1ccc(OC)cc1`, the growth is 98.7% (inactive).
Turning to `COc1cc(CN(c2ccc(C)cc2)C2OC(=O)c3ccccc32)cc(OC)c1OC` (stereo not given), the growth is 6.74% (active).
With `COC(=O)[C@@H](Cc1c[nH]c2ccccc12)NC(=O)/C=C/c1ccccc1` the figure was 16.8% (inactive); with `CC(C)OC1OC(OC(C)C)C(OC(C)C)OC1OC(C)C` (stereo not given), 88.5% (inactive); with `OC(COCc1ccccc1)COCc1ccccc1`, 99% (inactive).
Then `CNC(=O)OC1C(O[C@H]2C[C@H]3[C@@H]4CC=C5C[C@@H](O)CC[C@]5(C)[C@H]4CC[C@]3(C)[C@H]2[C@H](C)C(=O)CCC(C)C)OCC(O)C1OC1OCC(O)C(O)C1OC(=O)c1ccc(OC)cc1` (stereo not given in full), with 8.61% (active).
Then `COc1nccc2c(Sc3ccccc3)nc(N)nc12`, with 97.6% (inactive).
